ChEMBL document CHEMBL1961873, “Compounds: GSK PKIS; Assays: Nanosyn kinase panel” (2012)

Legend:
[1] = target: Tyrosine-protein kinase Fyn (Homo sapiens) (UniProt P06241); settings: at 1 µM
[2] = target: Tyrosine-protein kinase HCK (Homo sapiens) (UniProt P08631); settings: at 0.1 µM
[3] = target: Tyrosine-protein kinase HCK (Homo sapiens) (UniProt P08631); settings: at 1 µM
[4] = target: Insulin-like growth factor 1 receptor (Homo sapiens) (UniProt P08069); settings: at 0.1 µM
[5] = target: Insulin-like growth factor 1 receptor (Homo sapiens) (UniProt P08069); settings: at 1 µM
[6] = target: Insulin receptor (Homo sapiens) (UniProt P06213); settings: at 0.1 µM
[7] = target: Insulin receptor (Homo sapiens) (UniProt P06213); settings: at 1 µM
[8] = target: Insulin receptor-related protein (Homo sapiens) (UniProt P14616); settings: at 0.1 µM
Insulin receptor-related protein (Homo sapiens), sequence (P14616 27-742 limits assumed): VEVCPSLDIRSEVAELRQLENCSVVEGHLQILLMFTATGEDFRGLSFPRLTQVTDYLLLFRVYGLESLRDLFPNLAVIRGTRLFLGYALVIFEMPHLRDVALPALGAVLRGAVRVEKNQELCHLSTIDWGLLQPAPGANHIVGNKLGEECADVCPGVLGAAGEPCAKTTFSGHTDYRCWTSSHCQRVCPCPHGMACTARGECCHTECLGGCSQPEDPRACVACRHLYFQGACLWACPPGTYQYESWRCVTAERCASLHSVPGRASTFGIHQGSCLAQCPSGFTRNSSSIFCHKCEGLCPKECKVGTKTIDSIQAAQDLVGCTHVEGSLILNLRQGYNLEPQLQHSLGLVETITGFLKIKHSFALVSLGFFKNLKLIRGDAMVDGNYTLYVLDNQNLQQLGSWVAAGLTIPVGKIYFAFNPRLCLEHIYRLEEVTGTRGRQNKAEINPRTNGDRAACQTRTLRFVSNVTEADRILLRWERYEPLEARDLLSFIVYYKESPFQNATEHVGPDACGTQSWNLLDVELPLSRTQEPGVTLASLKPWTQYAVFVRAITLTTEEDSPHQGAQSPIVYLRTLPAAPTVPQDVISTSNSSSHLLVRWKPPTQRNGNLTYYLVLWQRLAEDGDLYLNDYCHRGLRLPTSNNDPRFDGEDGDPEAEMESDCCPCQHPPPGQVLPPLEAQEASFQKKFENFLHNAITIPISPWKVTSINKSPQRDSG
Insulin receptor-related protein (Homo sapiens), sequence (P14616 747-1297 limits assumed): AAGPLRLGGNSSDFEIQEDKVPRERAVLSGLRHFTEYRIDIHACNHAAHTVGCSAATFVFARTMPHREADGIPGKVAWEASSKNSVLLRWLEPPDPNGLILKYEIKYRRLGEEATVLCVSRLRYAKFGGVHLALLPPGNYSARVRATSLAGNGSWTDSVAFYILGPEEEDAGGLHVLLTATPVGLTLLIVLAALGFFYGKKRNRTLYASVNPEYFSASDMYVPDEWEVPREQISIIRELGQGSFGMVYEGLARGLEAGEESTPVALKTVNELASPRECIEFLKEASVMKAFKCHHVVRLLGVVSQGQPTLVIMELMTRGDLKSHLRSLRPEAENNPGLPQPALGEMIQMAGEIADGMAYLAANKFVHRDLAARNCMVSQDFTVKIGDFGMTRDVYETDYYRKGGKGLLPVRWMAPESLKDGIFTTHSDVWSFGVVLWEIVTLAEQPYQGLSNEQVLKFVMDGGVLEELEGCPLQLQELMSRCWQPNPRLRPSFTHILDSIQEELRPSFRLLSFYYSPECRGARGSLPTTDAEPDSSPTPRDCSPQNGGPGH

[9] = target: Insulin receptor-related protein (Homo sapiens) (UniProt P14616); settings: at 1 µM
[10] = target: T1, Tyrosine-protein kinase ITK/TSK (Homo sapiens) (UniProt Q08881); settings: at 0.1 µM
T1 sequence (whole entry): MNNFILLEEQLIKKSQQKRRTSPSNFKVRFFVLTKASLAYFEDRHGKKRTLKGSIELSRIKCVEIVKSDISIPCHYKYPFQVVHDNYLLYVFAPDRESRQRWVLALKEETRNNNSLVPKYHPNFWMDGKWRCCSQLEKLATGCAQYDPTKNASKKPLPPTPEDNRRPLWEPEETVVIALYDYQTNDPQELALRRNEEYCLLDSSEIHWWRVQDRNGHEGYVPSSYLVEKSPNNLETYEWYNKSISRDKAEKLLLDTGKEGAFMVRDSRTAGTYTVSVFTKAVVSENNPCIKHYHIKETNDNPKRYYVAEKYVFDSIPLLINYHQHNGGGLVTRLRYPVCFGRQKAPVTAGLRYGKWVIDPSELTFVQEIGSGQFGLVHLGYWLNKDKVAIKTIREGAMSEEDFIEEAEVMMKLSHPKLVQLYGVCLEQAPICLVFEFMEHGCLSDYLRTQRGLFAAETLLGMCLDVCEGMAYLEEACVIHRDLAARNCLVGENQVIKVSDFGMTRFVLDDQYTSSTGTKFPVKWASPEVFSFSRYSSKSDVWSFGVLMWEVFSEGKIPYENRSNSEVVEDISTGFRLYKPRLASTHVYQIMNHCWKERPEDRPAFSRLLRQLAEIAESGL

[11] = target: T1, Tyrosine-protein kinase ITK/TSK (Homo sapiens); settings: at 1 µM
[12] = target: Tyrosine-protein kinase JAK1 (Homo sapiens) (UniProt P23458); settings: at 0.1 µM
[13] = target: Tyrosine-protein kinase JAK1 (Homo sapiens) (UniProt P23458); settings: at 1 µM
[14] = target: Tyrosine-protein kinase JAK2 (Homo sapiens) (UniProt O60674); settings: at 0.1 µM
[15] = target: Tyrosine-protein kinase JAK2 (Homo sapiens) (UniProt O60674); settings: at 1 µM
[16] = target: T2, Tyrosine-protein kinase JAK3 (Homo sapiens) (UniProt P52333); settings: at 0.1 µM
T2 sequence (whole entry): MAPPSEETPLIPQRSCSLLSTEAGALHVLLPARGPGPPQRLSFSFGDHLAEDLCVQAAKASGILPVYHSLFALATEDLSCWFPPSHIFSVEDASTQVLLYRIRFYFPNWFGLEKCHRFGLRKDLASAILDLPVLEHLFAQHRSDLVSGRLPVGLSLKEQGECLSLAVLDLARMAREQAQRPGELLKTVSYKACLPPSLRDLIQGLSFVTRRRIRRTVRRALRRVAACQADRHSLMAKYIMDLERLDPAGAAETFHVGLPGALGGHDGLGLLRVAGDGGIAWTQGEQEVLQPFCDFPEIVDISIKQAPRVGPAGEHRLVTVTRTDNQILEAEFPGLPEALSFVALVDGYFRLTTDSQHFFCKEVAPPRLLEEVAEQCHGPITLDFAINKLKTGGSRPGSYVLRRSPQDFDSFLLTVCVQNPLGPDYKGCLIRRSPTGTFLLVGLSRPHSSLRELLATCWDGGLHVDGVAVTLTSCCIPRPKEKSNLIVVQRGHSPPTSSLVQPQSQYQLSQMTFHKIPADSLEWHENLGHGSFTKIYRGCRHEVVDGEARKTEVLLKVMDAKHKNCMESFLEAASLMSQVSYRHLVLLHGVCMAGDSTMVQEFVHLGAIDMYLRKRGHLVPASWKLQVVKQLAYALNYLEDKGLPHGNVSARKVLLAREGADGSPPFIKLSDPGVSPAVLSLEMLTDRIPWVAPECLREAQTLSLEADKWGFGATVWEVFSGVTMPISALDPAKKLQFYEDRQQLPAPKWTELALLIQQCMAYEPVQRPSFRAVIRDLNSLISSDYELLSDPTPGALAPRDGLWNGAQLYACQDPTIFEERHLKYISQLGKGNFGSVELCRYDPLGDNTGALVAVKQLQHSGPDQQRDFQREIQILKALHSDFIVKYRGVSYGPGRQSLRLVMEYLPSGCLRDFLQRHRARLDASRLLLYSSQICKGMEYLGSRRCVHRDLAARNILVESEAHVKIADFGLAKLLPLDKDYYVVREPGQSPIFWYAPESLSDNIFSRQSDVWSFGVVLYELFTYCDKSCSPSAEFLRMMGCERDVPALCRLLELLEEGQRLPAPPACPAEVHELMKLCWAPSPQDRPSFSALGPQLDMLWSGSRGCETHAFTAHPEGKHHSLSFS

[17] = target: T2, Tyrosine-protein kinase JAK3 (Homo sapiens); settings: at 1 µM
[18] = target: Vascular endothelial growth factor receptor 2 (Homo sapiens) (UniProt P35968); settings: at 0.1 µM
Vascular endothelial growth factor receptor 2 (Homo sapiens), sequence (P35968 whole entry): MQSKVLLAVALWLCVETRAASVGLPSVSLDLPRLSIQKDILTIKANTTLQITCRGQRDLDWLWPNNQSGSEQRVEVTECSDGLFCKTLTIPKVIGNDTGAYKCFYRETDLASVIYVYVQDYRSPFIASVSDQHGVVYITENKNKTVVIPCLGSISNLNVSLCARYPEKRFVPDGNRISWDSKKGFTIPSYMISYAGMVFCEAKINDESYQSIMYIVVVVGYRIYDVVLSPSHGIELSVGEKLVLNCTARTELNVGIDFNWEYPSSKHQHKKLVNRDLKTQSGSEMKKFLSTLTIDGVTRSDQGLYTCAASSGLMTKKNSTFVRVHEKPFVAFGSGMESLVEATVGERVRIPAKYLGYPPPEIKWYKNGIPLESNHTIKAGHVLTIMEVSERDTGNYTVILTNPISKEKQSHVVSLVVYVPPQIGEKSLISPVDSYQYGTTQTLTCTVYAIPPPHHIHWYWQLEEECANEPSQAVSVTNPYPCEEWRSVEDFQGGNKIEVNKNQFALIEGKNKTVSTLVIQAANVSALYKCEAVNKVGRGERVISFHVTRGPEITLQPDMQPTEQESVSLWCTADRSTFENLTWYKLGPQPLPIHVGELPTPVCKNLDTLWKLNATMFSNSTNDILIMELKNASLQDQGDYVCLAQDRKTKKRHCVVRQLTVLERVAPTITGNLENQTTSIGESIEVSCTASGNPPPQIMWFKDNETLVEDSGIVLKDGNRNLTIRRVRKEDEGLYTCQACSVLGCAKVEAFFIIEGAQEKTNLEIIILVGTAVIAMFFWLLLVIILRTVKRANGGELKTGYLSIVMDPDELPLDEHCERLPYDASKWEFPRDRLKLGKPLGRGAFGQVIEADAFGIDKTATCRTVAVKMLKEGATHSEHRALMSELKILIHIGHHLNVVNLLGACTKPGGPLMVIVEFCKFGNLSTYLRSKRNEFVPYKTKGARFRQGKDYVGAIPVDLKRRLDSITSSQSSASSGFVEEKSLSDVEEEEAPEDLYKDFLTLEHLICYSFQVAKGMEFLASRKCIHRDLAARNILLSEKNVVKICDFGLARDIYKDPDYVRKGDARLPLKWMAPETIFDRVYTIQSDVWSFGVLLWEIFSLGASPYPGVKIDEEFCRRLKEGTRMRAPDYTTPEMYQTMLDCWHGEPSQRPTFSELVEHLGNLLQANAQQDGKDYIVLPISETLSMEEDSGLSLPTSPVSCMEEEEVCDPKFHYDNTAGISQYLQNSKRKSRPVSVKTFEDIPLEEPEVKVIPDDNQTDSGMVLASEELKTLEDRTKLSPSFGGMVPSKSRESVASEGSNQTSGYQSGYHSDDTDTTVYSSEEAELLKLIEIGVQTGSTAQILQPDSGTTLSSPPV

[19] = target: Vascular endothelial growth factor receptor 2 (Homo sapiens) (UniProt P35968); settings: at 1 µM
[20] = target: Mast/stem cell growth factor receptor Kit (Homo sapiens) (UniProt P10721); settings: at 0.1 µM;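 further: values are mean inhibition of KIT, from the GSK PKIS dataset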

Tyrosine-protein kinase Fyn (Homo sapiens), sequence (P06241 2-537 limits assumed): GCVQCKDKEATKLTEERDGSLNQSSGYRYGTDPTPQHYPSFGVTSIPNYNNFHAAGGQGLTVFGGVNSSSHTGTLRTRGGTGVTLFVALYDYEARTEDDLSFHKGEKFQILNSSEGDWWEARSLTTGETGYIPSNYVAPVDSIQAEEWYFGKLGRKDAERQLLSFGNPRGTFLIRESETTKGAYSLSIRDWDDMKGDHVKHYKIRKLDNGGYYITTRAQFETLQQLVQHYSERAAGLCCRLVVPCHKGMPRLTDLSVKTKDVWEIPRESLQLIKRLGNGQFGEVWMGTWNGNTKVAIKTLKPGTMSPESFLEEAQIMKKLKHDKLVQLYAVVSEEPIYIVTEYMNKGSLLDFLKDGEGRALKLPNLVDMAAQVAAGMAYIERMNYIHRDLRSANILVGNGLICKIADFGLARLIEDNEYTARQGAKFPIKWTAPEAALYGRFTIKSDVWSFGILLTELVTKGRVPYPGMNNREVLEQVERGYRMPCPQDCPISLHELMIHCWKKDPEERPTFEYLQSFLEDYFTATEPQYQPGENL
Insulin-like growth factor 1 receptor (Homo sapiens), sequence (P08069 31-736 limits assumed): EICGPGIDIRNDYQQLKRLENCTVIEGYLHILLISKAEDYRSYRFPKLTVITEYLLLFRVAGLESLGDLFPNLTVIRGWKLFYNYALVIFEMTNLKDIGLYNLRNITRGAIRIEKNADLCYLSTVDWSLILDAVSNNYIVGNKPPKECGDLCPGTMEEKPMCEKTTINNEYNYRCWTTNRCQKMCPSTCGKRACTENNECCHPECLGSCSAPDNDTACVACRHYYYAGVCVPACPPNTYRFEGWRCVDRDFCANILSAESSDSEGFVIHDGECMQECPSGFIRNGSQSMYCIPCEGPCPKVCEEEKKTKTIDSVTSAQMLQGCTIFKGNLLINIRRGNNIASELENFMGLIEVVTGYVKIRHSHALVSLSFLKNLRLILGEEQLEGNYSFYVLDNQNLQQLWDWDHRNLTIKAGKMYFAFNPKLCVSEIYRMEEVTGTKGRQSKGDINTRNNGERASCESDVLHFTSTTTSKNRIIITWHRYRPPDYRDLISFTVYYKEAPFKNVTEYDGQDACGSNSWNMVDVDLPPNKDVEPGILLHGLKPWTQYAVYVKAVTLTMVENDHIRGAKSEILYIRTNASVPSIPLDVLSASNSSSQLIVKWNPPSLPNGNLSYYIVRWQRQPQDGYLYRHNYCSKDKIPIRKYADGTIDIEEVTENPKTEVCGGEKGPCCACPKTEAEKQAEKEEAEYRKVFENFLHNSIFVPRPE
Insulin-like growth factor 1 receptor (Homo sapiens), sequence (P08069 741-1367 limits assumed): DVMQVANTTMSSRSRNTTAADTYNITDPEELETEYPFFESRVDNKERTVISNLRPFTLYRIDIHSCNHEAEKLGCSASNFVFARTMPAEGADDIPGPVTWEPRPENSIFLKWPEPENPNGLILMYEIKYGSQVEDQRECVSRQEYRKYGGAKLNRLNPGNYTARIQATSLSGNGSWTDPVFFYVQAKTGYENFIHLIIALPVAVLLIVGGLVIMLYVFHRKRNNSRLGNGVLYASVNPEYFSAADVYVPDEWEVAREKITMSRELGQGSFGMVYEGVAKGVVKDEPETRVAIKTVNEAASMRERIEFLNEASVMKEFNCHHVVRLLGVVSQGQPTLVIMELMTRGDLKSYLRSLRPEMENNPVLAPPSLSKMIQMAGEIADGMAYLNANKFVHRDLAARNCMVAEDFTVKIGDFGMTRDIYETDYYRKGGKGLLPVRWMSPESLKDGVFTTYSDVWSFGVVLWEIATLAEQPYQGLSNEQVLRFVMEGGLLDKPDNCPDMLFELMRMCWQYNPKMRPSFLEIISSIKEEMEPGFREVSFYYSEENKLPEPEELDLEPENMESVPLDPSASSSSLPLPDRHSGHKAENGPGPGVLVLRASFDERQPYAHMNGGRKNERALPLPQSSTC
Tyrosine-protein kinase HCK (Homo sapiens), sequence (P08631 2-526 limits assumed): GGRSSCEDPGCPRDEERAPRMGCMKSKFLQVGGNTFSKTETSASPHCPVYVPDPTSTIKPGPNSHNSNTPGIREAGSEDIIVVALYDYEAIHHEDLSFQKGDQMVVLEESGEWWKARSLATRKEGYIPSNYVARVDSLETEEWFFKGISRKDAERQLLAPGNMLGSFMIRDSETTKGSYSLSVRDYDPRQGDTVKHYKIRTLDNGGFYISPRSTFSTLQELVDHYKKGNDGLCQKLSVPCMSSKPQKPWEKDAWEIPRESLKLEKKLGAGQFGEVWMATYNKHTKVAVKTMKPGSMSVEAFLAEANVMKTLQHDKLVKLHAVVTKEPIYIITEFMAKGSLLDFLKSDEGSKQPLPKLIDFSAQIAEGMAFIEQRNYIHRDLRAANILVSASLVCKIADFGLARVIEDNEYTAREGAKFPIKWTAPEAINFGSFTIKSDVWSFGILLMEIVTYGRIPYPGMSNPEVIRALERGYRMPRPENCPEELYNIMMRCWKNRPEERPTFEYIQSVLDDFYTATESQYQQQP

SMILES	inhibition [1] [%]	inhibition [2] [%]	inhibition [3] [%]	inhibition [4] [%]	inhibition [5] [%]	inhibition [6] [%]	inhibition [7] [%]	inhibition [8] [%]	inhibition [9] [%]	inhibition [10] [%]	inhibition [11] [%]	inhibition [12] [%]	inhibition [13] [%]	inhibition [14] [%]	inhibition [15] [%]	inhibition [16] [%]	inhibition [17] [%]	inhibition [18] [%]	inhibition [19] [%]	inhibition [20] [%]
CCn1c(-c2nonc2N)nc2c(C#CC(C)(C)O)ncc(OC3CCNCC3)c21	5.91	3.4	7.03	1.97	2.36	1.46	3.32	1.16	2.07	1.99	2.09	3.54	3.51	1.5	2.39	-2.24	-1.24	27.1	76.1	2.24
CNC(=O)c1cc(-c2ccc(F)cc2)cc(-c2ccc(S(=O)(=O)N3CCCC3)cc2)c1N	5.48	2.71	3.16	0.57	1.32	4.78	5.39	-0.17	1.33	1.41	0.87	0.17	1.74	1.75	3.18	-1.74	-0.38	1.67	6.2	3.86
COC(=O)Nc1nc2ccc(S(=O)(=O)c3ccc(NC(=O)Nc4cc(C(F)(F)F)ccc4F)cc3)cc2[nH]1	1.28	3.3	7.43	1.19	1.62	0.84	1.88	0.18	1.09	1.08	2.62	0.99	-1.29	1.28	1.9	-1.12	0.84	4.59	6.23	2.47
COc1ccc(-c2cc(-c3c[nH]nc3-c3ccccn3)ccn2)cc1	3.5	4.81	10.3	3.75	3.01	4.5	3.43	3.63	3.15	1.28	2.05	4.74	7.4	1.59	4.19	-1.18	-0.62	12.7	48	5.05
COc1cccc(-n2ncc3c(N/N=C/c4ccc(F)cc4)ncnc32)c1	31.1	6.41	17.5	2.52	3.62	-0.02	2.69	2.92	2.32	1.34	2.7	4.84	6.9	1.38	4.42	-1.52	1.02	8.15	20.6	5.42
c1ccc(-c2nc3n(c2-c2ccc4c(c2)OCO4)CCC3)nc1	2.79	2.86	0.81	9.41	8.89	4.57	3.26	0.08	1.11	0.42	0.24	-2.35	4.78	1.27	-1.02	-0.19	-0.04	3.58	11.7	1.86
CCn1c(-c2nonc2N)nc2cnc(Oc3cccc(NC(=O)c4ccc(N(C)C)cc4)c3)cc21	1.97	4.12	4.03	-0.26	0.33	2.97	3.14	-0.46	0.53	0.98	0.86	0.78	2.7	0.7	0.27	-0.01	-1.1	2.18	8.86	0.97
CS(=O)(=O)CCNCc1ccc(-c2ccc3ncnc(Nc4ccc(OCc5ccccc5)c(C(F)(F)F)c4)c3c2)o1	4.69	4.59	5.75	-0.48	-0.18	0.37	2.62	2.84	2.56	0.4	2.16	2.98	3.56	1.86	-0.24	-4.36	-1.51	4.72	5.31	6.66
COc1cc(Nc2nccc(Nc3ccc4c(C)n[nH]c4c3)n2)cc(OC)c1OC	85.4	31.2	67.7	28	76.8	13.1	64.7	1.88	3.74	2.37	7.07	17.8	66.5	35.6	72.5	1.48	27.8	74.9	72.5	77.3
CCOc1ccc2c(-c3ccnc(Nc4cccc(C(F)(F)F)c4)n3)cnn2n1	4.94	4.28	6.8	-0.5	1.57	0.36	1.46	0.63	1	0.45	4.47	1.9	5.28	0.91	0.53	-1.95	-0.21	4.26	7.57	3.18
CCCN1CCC(c2ccc(Nc3nc(Nc4cc(F)ccc4C(N)=O)c4cc[nH]c4n3)c(OC)c2)CC1	25.1	5.95	11.5	91.8	93.6	97.5	97.3	93.3	97.2	1.62	7.34	2.55	20.8	0.71	2.85	-0.92	0.07	6.99	18.6	7.64
COc1ccc(-c2oc3ncnc(N)c3c2-c2ccc(NC(=O)Nc3cc(C(F)(F)F)ccc3F)cc2)cc1	52.1	31	86.1	4.58	7.94	4.98	27.2	1.97	6.8	5.01	40.8	14.6	43.3	2.04	14.4	1.04	3.12	75.4	73.7	37.9
